Laboratory results from the supplement of paper PMC3545927.
The list shows a part of the results. The true hit rate is not given.

Biological target: furin, P09958
Assay: furin cleavage Z-score vs untreated control; higher = more cleavage, active = 3.5 or more, inactive = 1 or less, 8 variable residues between constant flanks
Method in brief: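 Reactions of 0.01 ml ran for 7.5, 15 or 30 min in 50 mM HEPES pH 7.5 with CaCl2 and NaCl, at 1:10 enzyme:substrate. In them, purified furin acted on bead-held 8-mer peptides fused to a cDNA oligonucleotide. The cleavage Z-score was obtained by lowess-adjusting log sequencing counts of released DNA against furin-free reactions and scaling by median absolute deviation.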

Chain of furin, P09958 (P09958 whole entry): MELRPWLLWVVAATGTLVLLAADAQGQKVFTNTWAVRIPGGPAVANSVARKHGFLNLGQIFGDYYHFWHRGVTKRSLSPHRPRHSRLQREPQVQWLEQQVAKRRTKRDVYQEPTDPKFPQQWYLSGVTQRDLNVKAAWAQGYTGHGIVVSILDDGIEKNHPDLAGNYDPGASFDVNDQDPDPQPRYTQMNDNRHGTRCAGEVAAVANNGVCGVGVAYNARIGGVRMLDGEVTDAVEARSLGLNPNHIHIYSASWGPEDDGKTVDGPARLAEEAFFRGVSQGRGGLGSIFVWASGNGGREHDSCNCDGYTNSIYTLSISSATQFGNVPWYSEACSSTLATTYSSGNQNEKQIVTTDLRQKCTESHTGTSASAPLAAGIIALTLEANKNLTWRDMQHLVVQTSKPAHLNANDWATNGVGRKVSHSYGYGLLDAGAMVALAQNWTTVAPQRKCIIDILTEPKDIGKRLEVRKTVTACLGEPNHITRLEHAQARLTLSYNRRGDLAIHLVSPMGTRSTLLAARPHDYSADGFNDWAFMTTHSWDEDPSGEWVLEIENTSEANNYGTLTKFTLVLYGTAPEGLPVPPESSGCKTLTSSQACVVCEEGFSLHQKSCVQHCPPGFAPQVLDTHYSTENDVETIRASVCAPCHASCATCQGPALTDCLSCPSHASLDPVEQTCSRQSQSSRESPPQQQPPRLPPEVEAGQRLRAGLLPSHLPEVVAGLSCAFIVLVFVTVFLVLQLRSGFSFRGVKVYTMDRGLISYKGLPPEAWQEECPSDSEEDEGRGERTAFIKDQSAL

Row | Sequence | furin cleavage Z-score (7.5 min) | furin cleavage Z-score (15 min) | furin cleavage Z-score (30 min)
1 | CAMSADLEVVAGNASASA [HC985] | -0.119 (inactive) | 0.307 (inactive) | -0.651 (inactive)
2 | CALDCEIYGAAGNASASA [HC1592] | -0.215 (inactive) | -0.505 (inactive) | -1.05 (inactive)
3 | CAFNSSGCPEAGNASASA [HC384] | -0.864 (inactive) | -1.69 (inactive) | -0.153 (inactive)
4 | CAAILSPGALAGNASASA [HC1103] | 0.122 (inactive) | -1.5 (inactive) | -0.137 (inactive)
5 | CAIMTCMSADAGNASASA [HC983] | -1.36 (inactive) | 0.0813 (inactive) | -2.62 (inactive)
6 | CADSHYQDVLAGNASASA [HC1401] | -0.596 (inactive) | -0.846 (inactive) | 0.188 (inactive)
7 | CADPEVVTSTAGNASASA [HC2299] | -0.751 (inactive) | -0.261 (inactive) | -0.557 (inactive)
8 | CAEVVTSPWVAGNASASA [HC2219] | -0.287 (inactive) | -0.0163 (inactive) | 0.0529 (inactive)
9 | CAEVKCHRPSAGNASASA [HC2354] | 0.191 (inactive) | -0.204 (inactive) | 1.45
10 | CARARRHSDGAGNASASA [FS-2480] | 6.39 (active) | 6.07 (active) | 5.39 (active)
11 | CAKVVILDSFAGNASASA [HC1285] | -0.496 (inactive) | -1.22 (inactive) | -0.351 (inactive)
12 | CAASRVSRRSAGNASASA [FS-979] | 5.49 (active) | 7.22 (active) | 5.62 (active)
13 | CAIALRLRRSAGNASASA [FS-32] | 1.01 | 0.68 (inactive) | 0.673 (inactive)
14 | CAKVLRSRRSAGNASASA [FS-1353] | 3.74 (active) | 4.72 (active) | 3.35
15 | CASPRDARRSAGNASASA [FS-1614] | -1.33 (inactive) | -1.24 (inactive) | -1.6 (inactive)
16 | CAHSRRSRRSAGNASASA [DV5] | 12.2 (active) | 12.3 (active) | 9.14 (active)
17 | CAASRGNHVSAGNASASA [HC1122] | 1.32 | 0.577 (inactive) | 1.1
18 | CAHPRRSRRSAGNASASA [FS-932] | 8.18 (active) | 9.38 (active) | 7.97 (active)
19 | CAYPYRLWHYAGNASASA [HC466] | -1.33 (inactive) | -2.06 (inactive) | 0.263 (inactive)
20 | CASTPCSTHLAGNASASA [HC2538] | -0.715 (inactive) | 0.257 (inactive) | -0.443 (inactive)
21 | CAYCWHYPPKAGNASASA [HC403] | 1.04 | 0.468 (inactive) | 2.44
22 | CAHSRTIKRSAGNASASA [FS-1632] | 5.07 (active) | 6.15 (active) | 6.19 (active)
23 | CATTPCSYSWAGNASASA [HC1889] | -2.07 (inactive) | 0.349 (inactive) | 1.53
24 | CAGNEGCGWAAGNASASA [HC204] | -0.525 (inactive) | -0.206 (inactive) | -0.116 (inactive)
25 | CAGPRLGVRAAGNASASA [HC181] | -1.03 (inactive) | 0.21 (inactive) | -0.871 (inactive)
26 | CAGFHRRARAAGNASASA [FS-239] | 4.46 (active) | 3.84 (active) | 4.12 (active)
27 | CAGNRRRARAAGNASASA [FS-126] | 9.62 (active) | 8.76 (active) | 7.27 (active)
28 | CAQDVLKEVKAGNASASA [HC1403] | -1.57 (inactive) | -2.35 (inactive) | -1.62 (inactive)
